# Results: PubChem BioAssay (EPA / NIEHS)
# Inconclusive results are not listed. Active and inactive are the calls of the source. Rule for the calls, unless noted: active = hit-call score of the fitted dose curve at least 0.9, where 1 is the maximum; inactive = score below 0.9.
# Read-out: Monokine induced gamma interferon (MIG), CXCL9 (gene 4283)
# Experiment: BSK_3C_MIG: BioMAP Diversity Plus: 3C Assay for Monokine induced gamma interferon (MIG) Biomarker Activity (AID 2283021);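 for AC50: MIG protein level measured by immunoassay in the treated endothelial cultures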
# Conditions: primary human endothelial cells (HUVEC); actives raise or lower the signal
# Method in brief: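 Endothelial primary cells (human umbilical vein) are dosed with test chemical in the 3C system. MIG levels are measured by ELISA at 24 h and fitted in both directions relative to DMSO.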
Compound,outcome,AC50
CC[C@H]1CC[C@H](NCc2cc3c(cc2OC)[C@H]2C[C@H]2C(=O)N3C)[C@H](c2ccccc2)N1,inactive,–
Oc1ccc2c(c1)-c1ccccc1C2,inactive,–
Cc1c(-c2cccnc2)c2ccccc2n1CCCCC(=O)O,inactive,–
Cc1ccc(C)c(O)c1,inactive,–
CCCCC(CC)COC(=O)CCCCCCCCC(=O)OCC(CC)CCCC (stereo unspecified),inactive,–
Cc1ccc(S(=O)(=O)O)cc1C,inactive,–
Cc1ccc(N)cc1O,inactive,–
CCC(C)(C)C(=O)O[C@H]1C[C@@H](C)C=C2C=C[C@H](C)[C@H](CC[C@@H]3C[C@@H](O)CC(=O)O3)[C@H]21,inactive,–
C[C@](N)(Cc1ccc(O)c(O)c1)C(=O)O,inactive,–
CC(C)c1cccc(C(C)C)c1N1C(=O)c2ccc(O)cc2C1=O,inactive,–
CCCCCCCCCCCCCCCO,inactive,–
Cn1cnc([N+](=O)[O-])c1Sc1ncnc2nc[nH]c12,inactive,–
CC(O)CN(CCN(CC(C)O)CC(C)O)CC(C)O (stereo unspecified),inactive,–
CNCc1ccc(NC(=O)c2c[nH]c3c2C(=O)CCC3)cc1,inactive,–
Clc1nc(Cl)c(Cl)c(Cl)c1Cl,inactive,–
CCn1nc(Cc2ccccc2)cc1C1CCN(C[C@H]2C[C@H](N(C)[C@@H](C(=O)O)C(C)C)C[C@@H]2c2cccc(F)c2)CC1,inactive,–
O=C1CCCCCN1,inactive,–
COc1ccc(-n2nc(C(F)F)cc2-c2ccc(S(C)=O)cc2)cc1 (stereo unspecified),inactive,–
Cc1[nH]cnc1C[C@H]1CCc2c(C)c3ccccc3n2C1=O,inactive,–
O=C(O)c1cccc(N(Cc2cccnc2)c2ccc(OC(F)F)c(OC(F)F)c2)c1,inactive,–
Fc1ccccc1[C@@H](F)COC1CCC(Nc2ncnc3[nH]ncc23)CC1 (stereo partly specified),inactive,–
CCNc1ccccc1,inactive,–
COc1ccc2sc(C(=O)Nc3nnn[nH]3)c(OC(C)C)c2c1,–,16.1 µM (active)
CCOC(=O)COc1ccc2c(c1)CC(NCC(O)c1cccc(Cl)c1)CC2 (stereo unspecified),–,28.3 µM (active)
COC(=O)c1ccccc1O,inactive,–
CNS(=O)(=O)c1cc(C(=O)N2CCC(CCN3C4CCC3CC(n3c(C)nc5ccccc53)C4)(c3cccc(F)c3)CC2)c(Cl)cc1F (stereo unspecified),inactive,–
O=c1n(CC2CO2)c(=O)n(CC2CO2)c(=O)n1CC1CO1 (stereo unspecified),inactive,–
NC(=O)NO,inactive,–
CN(C)c1ccc(Cc2ccc(N(C)C)cc2)cc1,inactive,–

# Biological target: human Vitamin D Receptor (VDR), VDR (gene 7421) (UniProt P11473)
# Sequence (P11473 whole entry, looked up): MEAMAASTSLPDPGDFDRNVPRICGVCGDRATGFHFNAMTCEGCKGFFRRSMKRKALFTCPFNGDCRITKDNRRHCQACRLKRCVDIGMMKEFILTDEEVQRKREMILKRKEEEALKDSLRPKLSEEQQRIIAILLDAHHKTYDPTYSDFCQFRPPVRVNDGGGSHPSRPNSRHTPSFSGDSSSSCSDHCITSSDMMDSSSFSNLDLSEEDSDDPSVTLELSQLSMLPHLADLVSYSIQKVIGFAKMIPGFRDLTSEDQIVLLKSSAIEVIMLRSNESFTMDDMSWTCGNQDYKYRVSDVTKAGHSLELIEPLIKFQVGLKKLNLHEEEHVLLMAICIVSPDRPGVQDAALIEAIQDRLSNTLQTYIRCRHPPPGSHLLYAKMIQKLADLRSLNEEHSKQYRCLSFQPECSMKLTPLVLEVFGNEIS
# Experiment: ATG_VDR_TRANS: Attagene TRANS-FACTORIAL HepG2 Assay for human Vitamin D Receptor (VDR) (AID 2283022; active = hit-call score of the fitted dose curve at least 0.9, where 1 is the maximum)
# Conditions: not given
# Method in brief: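 Fluorescence of labelled reporter cDNA fragments, resolved by capillary electrophoresis, gives mRNA induction after 24 h treatment of HepG2 cells carrying transfected Gal4-fusion reporter units. Activity is fitted in the positive direction with DMSO as baseline.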
row,Compound,outcome
1,CC[C@H]1CC[C@H](NCc2cc3c(cc2OC)[C@H]2C[C@H]2C(=O)N3C)[C@H](c2ccccc2)N1,inactive
2,Oc1ccc2c(c1)-c1ccccc1C2,inactive
3,Cc1ccc(C)c(O)c1,inactive
4,Cc1ccc(S(=O)(=O)O)cc1C,inactive
5,Cc1ccc(N)cc1O,inactive
6,C[C@](N)(Cc1ccc(O)c(O)c1)C(=O)O,inactive
7,CC(C)c1cccc(C(C)C)c1N1C(=O)c2ccc(O)cc2C1=O,inactive
8,CCCCCCCCCCCCCCCO,inactive
9,CC(O)CN(CCN(CC(C)O)CC(C)O)CC(C)O (stereo unspecified),inactive
10,CNCc1ccc(NC(=O)c2c[nH]c3c2C(=O)CCC3)cc1,inactive
11,Clc1nc(Cl)c(Cl)c(Cl)c1Cl,inactive
12,CCn1nc(Cc2ccccc2)cc1C1CCN(C[C@H]2C[C@H](N(C)[C@@H](C(=O)O)C(C)C)C[C@@H]2c2cccc(F)c2)CC1,inactive
13,O=C1CCCCCN1,inactive
14,COc1ccc(-n2nc(C(F)F)cc2-c2ccc(S(C)=O)cc2)cc1 (stereo unspecified),inactive
15,Cc1[nH]cnc1C[C@H]1CCc2c(C)c3ccccc3n2C1=O,inactive
16,O=C(O)c1cccc(N(Cc2cccnc2)c2ccc(OC(F)F)c(OC(F)F)c2)c1,inactive
17,Fc1ccccc1[C@@H](F)COC1CCC(Nc2ncnc3[nH]ncc23)CC1 (stereo partly specified),inactive
18,CCNc1ccccc1,inactive
19,COc1ccc2sc(C(=O)Nc3nnn[nH]3)c(OC(C)C)c2c1,inactive
20,O=c1n(CC2CO2)c(=O)n(CC2CO2)c(=O)n1CC1CO1 (stereo unspecified),inactive
21,NC(=O)NO,inactive
22,CN(C)c1ccc(Cc2ccc(N(C)C)cc2)cc1,inactive
